Results from article PMC4336329 (PLoS ONE, 2015).
The whole screen tested about 310,000 compounds, of which about 14,000 (4.5%) showed an effect of 50% or more. Effects have a minus sign here. The list comes from a sample in which strong results are over-represented; it also holds similar structures and randomly drawn compounds.

The molecules below were run against human ether-à-go-go-related gene (hERG) potassium channel (human, UniProt Q12809) (assay: primary screen, population patch clamp on CHO cells stably expressing hERG; higher = less effect of the substance).
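Note: peak tail current of the secondary pulse compared with the same well before compound.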

Sequence of human ether-à-go-go-related gene (hERG) potassium channel (Q12809 whole entry, looked up): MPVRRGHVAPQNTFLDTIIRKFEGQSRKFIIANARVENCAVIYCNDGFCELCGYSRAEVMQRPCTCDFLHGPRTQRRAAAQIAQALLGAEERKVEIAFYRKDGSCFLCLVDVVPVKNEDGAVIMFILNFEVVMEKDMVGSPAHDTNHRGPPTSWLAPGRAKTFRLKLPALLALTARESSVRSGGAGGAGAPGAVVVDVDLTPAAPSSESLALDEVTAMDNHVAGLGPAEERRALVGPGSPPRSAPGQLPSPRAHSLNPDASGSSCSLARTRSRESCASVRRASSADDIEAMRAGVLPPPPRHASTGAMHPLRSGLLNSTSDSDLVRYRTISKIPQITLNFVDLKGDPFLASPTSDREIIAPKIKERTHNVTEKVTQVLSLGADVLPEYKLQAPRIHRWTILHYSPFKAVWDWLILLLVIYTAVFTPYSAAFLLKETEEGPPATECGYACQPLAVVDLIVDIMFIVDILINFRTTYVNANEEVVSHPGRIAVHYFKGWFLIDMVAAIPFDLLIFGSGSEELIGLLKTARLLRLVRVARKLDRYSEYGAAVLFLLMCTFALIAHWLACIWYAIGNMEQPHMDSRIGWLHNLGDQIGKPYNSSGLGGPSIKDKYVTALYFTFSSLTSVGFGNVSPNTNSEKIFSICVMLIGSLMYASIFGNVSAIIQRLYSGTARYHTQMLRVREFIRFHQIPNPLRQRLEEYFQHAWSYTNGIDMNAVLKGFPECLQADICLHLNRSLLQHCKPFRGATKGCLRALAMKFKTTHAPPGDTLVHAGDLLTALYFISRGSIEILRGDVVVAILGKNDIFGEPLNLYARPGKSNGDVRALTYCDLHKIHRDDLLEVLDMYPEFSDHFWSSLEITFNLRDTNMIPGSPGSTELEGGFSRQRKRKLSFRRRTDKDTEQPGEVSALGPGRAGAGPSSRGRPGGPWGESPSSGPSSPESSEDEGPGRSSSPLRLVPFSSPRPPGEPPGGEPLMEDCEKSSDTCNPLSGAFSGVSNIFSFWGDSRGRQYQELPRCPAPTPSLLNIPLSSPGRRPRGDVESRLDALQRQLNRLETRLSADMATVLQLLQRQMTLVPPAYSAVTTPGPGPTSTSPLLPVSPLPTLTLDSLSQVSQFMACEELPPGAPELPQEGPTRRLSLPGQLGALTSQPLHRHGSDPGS

Row | SMILES | hERG current change (%, negative = inhibition) at 10uM
1 | CCN(CC(=O)NCc1ccc(Cl)cc1)C(=O)c1ccc(S(=O)(=O)NCc2ccco2)cc1 | -54.9%
2 | Cl.Clc1ccc2nc3c(c(-c4ccccc4)c2c1)CNCC3 | -37.3%
3 | CO/N=C/c1ccc(N2CCOCC2)c([N+](=O)[O-])c1 | 0.313%
4 | O=C(O)CCCNC(=O)/C=C/c1ccco1 | 12.5%
5 | COc1ccc(CCNC(=S)NC2CCN(Cc3ccccc3)CC2)cc1OC | -39.1%
6 | CN(C)C(CNC(=O)c1cccs1)c1ccco1 (centres unmarked) | 0.144%
7 | O=C(c1ccc(Cl)c(S(=O)(=O)N2CCOCC2)c1)N(Cc1nnc(-c2ccccc2Cl)o1)C1CC1 | -58.9%
8 | CN(c1cccc(NC(=O)CCSc2ccccc2)c1)S(C)(=O)=O | -28.8%
9 | COc1ccc(C)cc1S(=O)(=O)Nc1ccc(F)cc1 | -1.24%
10 | CC[C@H](C)[C@H](NC(N)=O)C(=O)NCCc1ccc(OC)cc1 | -0.532%
11 | CS(=O)(=O)c1ccc(Cl)c(NC(=O)C2CC(=O)N(Cc3ccco3)C2)c1 (centres unmarked) | 9.79%
12 | CCC(C)(C(=O)Nc1c(C)cccc1C)N(C)C(=O)c1ccc2ccccc2n1 (centres unmarked) | 8.52%
13 | O=C(N/N=C/c1ccncc1)c1cccc(NC(=O)c2ccccc2Cl)c1 | -2.33%
14 | COc1cccc(CN2CCN(CCCc3ccccc3)C(CCO)C2)c1OC (centres unmarked) | -48.6%
15 | Nc1nc(CN2CCN(Cc3ccccc3)CC2)nc(Nc2ccccc2)n1 | -66.2%
16 | COc1ccc([C@H]2CC(=O)C=C(c3cccc(OCc4ccccc4)c3)C2)cc1 | 10.8%
17 | O=C(N1CCCCCC1)N1CCN(S(=O)(=O)c2ccccc2)CC1 | -11.9%
18 | Cc1ccc(-n2cc(CNCC3CC(=O)N(C4CC4)C3)c(-c3cccc(C)c3)n2)cc1 (centres unmarked) | -71.9%
19 | CC(C)CNC(=O)[C@H](Cc1ccccc1)NC(=O)c1ccco1 | -6.82%
20 | Nc1nnc(SCC(=O)NC2CCCCC2)n1-c1ccccc1 | 6.78%
21 | CCOc1ccc2nc(NCCNC(=O)CC)c(C#N)cc2c1 | -12%

Row | SMILES | hERG current change (%, negative = inhibition) at 10uM
22 | Cc1ccc(-c2cccc(OC(=O)c3ccccc3F)c2)cc1 | 5.02%
23 | Cn1cnc([N+](=O)[O-])c1Sc1ccc([N+](=O)[O-])cc1 | -62.1%
24 | O=C1CCN(CCc2ccccc2)CCN1[C@H](CO)c1ccccc1 | -25.7%
25 | Cc1cccc(NC(=O)[C@H](NC(=O)[C@@H]2Cc3ccccc3CN2)c2ccccc2)c1 | -54.4%
26 | O=C(CCNC(=O)c1ccc([N+](=O)[O-])cc1)NCCc1ccc(Cl)cc1 | -40.4%
27 | O=C(N/N=C/c1ccco1)c1cc(C2CC2)nc2ccccc12 | 4.56%
28 | CCn1cc(C(=O)NCc2ccco2)c(=O)c2cc(S(=O)(=O)N3CCc4ccccc4C3)ccc21 | -15.3%
29 | C/C(=N/OC(=O)c1ccc(C)cc1)c1ccc(N2C(=O)C3CCCCC3C2=O)cc1 (centres unmarked) | 16%
30 | CCNC(=O)NC(=O)COC(=O)CCCSc1nc2ccccc2s1 | -8.6%
31 | CC(C)C(=O)N1CCN(c2ccccc2NC(=O)c2cccc(Cl)c2)CC1 | -69.6%
32 | CCC(C)NC(=O)C1CCN(S(=O)(=O)N2CCOCC2)CC1 (centres unmarked) | 22.8%
33 | Cc1ccc(NC(=O)[C@H](C)NC(=O)C2CCN(C(=O)[C@@H](N)CC(C)C)CC2)cc1.Cl | 7.29%
34 | CCOC(=O)c1[nH]c2ccc(OCC)cc2c1NC(=O)CN1CCN(c2ccccc2)CC1 | 17.9%
35 | COCCn1nnnc1CN1CCC(NC(=O)Nc2cccc(OC)c2)CC1 | 8.3%
36 | CCC(=O)N1CCN(c2nnc(-c3ccccc3)c3ccccc23)CC1 | -13.5%
37 | O=C(c1cccnc1Cl)N(Cc1ccccc1)Cc1ccccc1 | -17.7%
38 | COc1c(C)cc(C(=O)C2CCCN(Cc3cnc(C)s3)C2)cc1C (centres unmarked) | -7.68%
39 | CCOC(=O)C1(CCc2ccccc2)CCN(C(=O)C2CCCO2)CC1 (centres unmarked) | -13%
40 | C(=C\c1ccccc1)/CSc1nnc(-c2cnccn2)n1Cc1ccco1 | -73.4%
41 | CCOc1ccc(NC(=O)CCN2CCN(c3ccccc3F)CC2)cc1 | -20.2%
42 | COC(=O)c1c(C)oc2cc(Br)c(OCC(=O)C(C)(C)C)cc12 | 6.12%

Row | SMILES | hERG current change (%, negative = inhibition) at 10uM
43 | Cc1ccccc1C(=O)N1CCCC(N2CCN(Cc3ccc4c(c3)OCO4)CC2)C1 (centres unmarked) | -11.7%
44 | CC(C)(C)NC(=O)Cn1nnc(-c2cccs2)n1 | -4.07%
45 | COCCNC(=O)C(c1ccc(O)cc1)N(Cc1ccco1)C(=O)CCC(=O)Nc1ccccn1 (centres unmarked) | 23.8%
46 | OCC1CCCN(Cc2ccc(-c3ccccc3)cc2)C1 (centres unmarked) | -28.4%
47 | O=C(NCc1ccc(F)cc1)C(=O)NCC1CCCN1S(=O)(=O)c1ccccc1 (centres unmarked) | -38.2%
48 | Cc1nc(CCNC(=O)Cc2ccc(F)cc2)cs1 | 18.9%
49 | COc1ccc(NC(=S)N/C(=N/CS(=O)(=O)c2ccccc2)c2ccccc2)cc1 | -53%
50 | Cc1c(C(=O)OC2CCC(C)CC2)[nH]c2c1C(=O)CCC2 (centres unmarked) | -3.25%
51 | COc1ccc(CCn2nnnc2C(C(C)C)N2CCN(c3ncccn3)CC2)cc1OC (centres unmarked) | -5.93%
52 | CC1=C(C(=O)OC(C)(C)C)C(c2cccs2)NC(=O)N1 (centres unmarked) | -0.0788%
53 | COC(=O)CCCC(=O)N1CCCC(CCC(=O)NCc2ccc(F)c(F)c2)C1 (centres unmarked) | 0.17%
54 | COc1ccc2c(c1OC)C(=O)OC2C1c2cc3c(cc2CCN1C)OCO3 (centres unmarked) | 6.25%
55 | Br.CCCn1c(=N)n(CC(=O)c2ccc(OCC(=O)OC)cc2)c2ccccc21 | -52.7%
56 | CCN(CC)CCNCc1cc(Br)ccc1OCC(=O)NCc1ccccc1.Cl | -83.2%
57 | COC(=O)c1cccc(NC(=O)CSc2nnc(COc3ccccc3)n2C)c1 | -7.84%
58 | CCCCc1ccc(N=N/C(C(=O)Nc2ccccc2OC)=C(/C)O)cc1 | -8.51%
59 | O=S(=O)(c1ccc(F)cc1)N1CCN=C1SCc1cccnc1 | -27.6%
60 | COc1cccc(CNS(=O)(=O)c2cc(-c3cc(C)no3)ccc2C(C)C)c1 | -7.33%
61 | COc1ccc(-n2nc3c(c2NC(=O)COc2cccc(OC)c2)CS(=O)(=O)C3)cc1 | -29.5%
62 | CC(=O)c1ccccc1NS(=O)(=O)c1c(C)nn(-c2ccccc2)c1C | 3.03%
63 | CCOC(=O)c1ccc2c(c1)n(CC)c(C)[n+]2CC.[I-] | 23.7%

Row | SMILES | hERG current change (%, negative = inhibition) at 10uM
64 | O=C(c1ccc(Br)o1)N1CCN(c2ccc3nnc(-c4ccccc4)n3n2)CC1 | -79.1%
65 | CCOC(=O)CN1CC23C=CC(O2)C(C(=O)NCCc2ccccc2)C3C1=O (centres unmarked) | 6.73%
66 | CCC(CO)NC(=O)c1cccc(S(=O)(=O)N2c3ccccc3CC2C)c1 (centres unmarked) | 2.65%
67 | N#CC(C#N)=Cc1cccn1-c1ccc(C(=O)O)cc1 | 15.5%
68 | Cl.c1ccc2c(c1)oc1c(NCCN3CCOCC3)ncnc12 | -5.4%
69 | O=C(c1cc2sccc2n1Cc1ccccc1)N1CCc2ccccc21 | -2.82%
70 | CSc1ncc(CN2CCN(CCC(C)C)C(CCO)C2)cn1 (centres unmarked) | -1.45%
71 | COC(=O)c1ccc(N)cc1O | 22%
72 | Cc1ccc(C(C)C)c(O)c1 | 19.7%
73 | CCc1nc2ccc(C(=O)N3CCN(c4ccccc4)CC3)cc2nc1CC | -5.04%
74 | CCCCN(CC)C(=O)C1CCC(=O)N(c2ccc(OC)cc2)C1c1ccc(OC)c(OC)c1 (centres unmarked) | -10.2%
75 | COc1ccc(-c2cc(C)no2)cc1S(=O)(=O)N(C)c1ccc(C)cc1 | -29.6%
76 | CCOC(=O)c1cc(-c2ccc(OC)cc2)n(CCC(=O)NC2CCN(Cc3ccccc3)CC2)c1C | -65.7%
77 | O=C(C1=C(O)C(=O)N(CC2CCCO2)C1c1ccc(Cl)cc1Cl)c1ccco1 (centres unmarked) | 18.5%
78 | Cn1nc(C(=O)NC2CCCCC2)c2c1-c1ccccc1SC2 | -3.08%
79 | COc1cccc(Cl)c1NC(=O)N1CCN(c2cc(C)nc3ccccc23)CC1 | -75.3%
80 | CCCC(c1c(C)n(C)n(-c2ccccc2)c1=O)c1c(C)n(C)n(-c2ccccc2)c1=O | 0.692%
81 | CC(=O)Nc1ccc(S(=O)(=O)NC2C3(C)CCC(C3)C2(C)C)cc1 (centres unmarked) | 16.9%
82 | COc1ccc(CNC(=O)C2(CC3CC(c4ccccc4)=NO3)CCN(C(=O)c3cccc(O)c3)CC2)cc1 (centres unmarked) | -68.2%
83 | CN(C)CCNc1ncnc2sc(-c3ccccc3)cc12 | -21.1%
